Rows were chosen to be rich in hits. Some 5.4% of all compounds tested hit in one or more screens of this group.
Calb FLC – C. albicans growth modulation with fluconazole; C. albicans CaCi-2 (fluconazole-resistant clinical isolate) + fluconazole, Alamar Blue growth, 48 h; growth inhibition, % (concentration not given with the values); hit rate 0.57% among 300,000; AID 1979;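 active = growth inhibition above about 58% in most replicates, limit read from the data, passing the limit was not always enough; inconclusive = exactly half the replicates above a set limit; inactive = most replicates below a set limit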;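 also: all wells also contain fluconazole at 8 µg/ml as a sub-toxic cotreatment; 0% = median of DMSO wells and 100% = median of geldanamycin control wells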
ALR inh – human ALR oxidase inhibition via reduced H2O2; hit rate 3.8% among 290,000; P55789; purified ALR, DTT oxidation, H2O2 HRP-luminol luminescence; AID 485317; inhibition, % (concentration not given with the values);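 active = mean replicate inhibition above about 79%, with every replicate also reaching it, limit read from the data; inconclusive = only one of the two criteria met; inactive = mean below limit and not every replicate reaching it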
Target sequence (P55789 whole entry, looked up): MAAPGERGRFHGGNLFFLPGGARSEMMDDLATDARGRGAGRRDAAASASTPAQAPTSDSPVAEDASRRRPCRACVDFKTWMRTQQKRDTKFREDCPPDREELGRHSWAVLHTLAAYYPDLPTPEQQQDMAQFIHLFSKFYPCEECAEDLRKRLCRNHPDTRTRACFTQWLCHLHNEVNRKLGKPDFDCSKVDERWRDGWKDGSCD
CSC inhib – blocks cancer stem cells. inhibition, % at 7.5 µM. AID 2717. cancer stem cell-like cells viability, luminescence. hit rate 1.1% among 300,000; in the data active = inhibition above about 75%; inconclusive = no clear call, values can overlap the other calls; tested in HMLE shEcad cells
PP5 inh – blocks human protein phosphatase 5 activity; P53041; purified PP5c, OMFP substrate fluorescence; inhibition, % at 6.7 µM; hit rate 0.18% among 320,000;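 active = inhibition above the campaign's mean inhibition across all tested compounds plus 3 SD, cut at about 9.5% in these data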;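 also: 0% = DMSO only and 100% = 100 µM cantharidin control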
PP1 inh – PP1-alpha (human) inhibition in PP5 counter-screen | purified PP1alpha, OMFP fluorescence | inhibition, % at 6.7 µM | hit rate 0.9% among 320,000 | AID 2235;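 active = inhibition above the mean inhibition of all tested compounds plus 3 SD, computed separately for each screening campaign, cut at about 15% in these data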
Target sequence (P62136 whole entry, looked up): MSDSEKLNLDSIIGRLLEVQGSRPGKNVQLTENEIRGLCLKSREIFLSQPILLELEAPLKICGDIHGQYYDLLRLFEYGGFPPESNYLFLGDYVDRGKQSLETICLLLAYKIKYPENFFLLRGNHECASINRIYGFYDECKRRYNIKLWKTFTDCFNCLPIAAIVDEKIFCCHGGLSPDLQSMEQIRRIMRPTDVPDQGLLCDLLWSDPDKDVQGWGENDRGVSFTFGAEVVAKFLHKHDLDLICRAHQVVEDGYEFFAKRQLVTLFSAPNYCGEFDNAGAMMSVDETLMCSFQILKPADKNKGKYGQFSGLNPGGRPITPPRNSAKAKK
* marks the source's active call; other numbers are inactive results; u = inconclusive; x = not tested or not shown; ! = not active in a repeat.

SMILES	Calb FLC	ALR inh	CSC inhib	PP5 inh	PP1 inh
Cn1c(=O)c(=O)n(C)c2cc(N3CCOCC3)c(NS(=O)(=O)c3ccc([N+](=O)[O-])cc3)cc21	6	-4	16	3	1
C/C(=N\Nc1cc(C)nc(-c2ccccc2O)n1)c1ccccc1O	u	x	80*	0	-2
CN1CCc2cccc3c2C1Cc1ccc(O)c(O)c1-3 (stereo not drawn)	x	98*	1	1	1
CCCCC(=O)NNC(=S)NC(=O)c1cccc([N+](=O)[O-])c1	16	98*	-5	0	-4
COC(=O)/C(=N/Nc1ccc(C)cc1)N1CCCc2ccccc21	-15	99*	15	5	0
Oc1c(Cl)cc(Cl)cc1CNc1ccc(Br)cn1	-4	93*	u	1	3
N#C/C(=C(\O)c1ccco1)c1ccccn1	-7	-2	2	4	-1
COc1ccc(-n2cc(-c3ccccc3)[nH]c2=S)c(OC)c1	4	90*	22	1	11
CCc1ccccc1NC1c2ccccc2C(=O)N1c1cc(C)ccn1 (stereo not drawn)	0	x	-3	2	-2
Cn1nnnc1Sc1ncnc2scc(Br)c12	x	8	u	x	x
COc1ccc(N=Nc2cc(-c3ccccc3)ccc2O)cc1	1	-6	19	-1	-8
CSc1cccc(NC(=O)c2ccco2)c1	7	98*	-9	-1	-5
CC(=O)c1cnc(Nc2cccc(Cl)c2Cl)s1	79*	-7	1	-5	0
Cc1cc(OCc2cc(C(=O)N3CCC(Oc4cccnc4)CC3)no2)cc(C)c1Cl	7	-6	77*	5	1
COc1ccc2[nH]c(=O)c(CN(C(=O)c3ccccn3)C3CCCCC3)cc2c1	2	99*	-2	3	-2
Cc1ccc(CC(=O)O/N=C(\N)c2cccc([N+](=O)[O-])c2)cc1	22	-3	-6	-1	1
C=CCNC(=O)CN1CCN(C(c2ccccc2)c2ccccc2)CC1	5	-10	-21	2	0
COc1ccc(-c2c[n+]3c(n2-c2ccccc2)CCCCC3)cc1	112*	2	27	0	-1
CC(=O)c1cccc(Nc2cc(C)nc3c(C)cc(C)cc23)c1	-20	-6	1	-1	-3
Cc1ccc(S(=O)(=O)CCc2nnc(NC(=O)c3cnccn3)s2)cc1	-1	-5	11	1	-3
Cc1cccc2cc(CN(Cc3ccco3)C(c3nnnn3CCc3ccccc3)C(C)C)c(=O)[nH]c12 (stereo not drawn)	12	-7	37	4	16*
COC(=O)c1cc(=O)n(Cc2ccco2)c(=Nc2ccc(F)c(Cl)c2)s1	0	1	94*	3	4
CC(=N)c1c(O)c2ccccc2oc1=O	1	-1	7	1	2
O=Cc1ccccc1-n1cccn1	-14	x	-8	-2	-2
CCOC(CCc1c(C)nc(NC(C)=O)[nH]c1=O)OCC	-7	36	3	x	x
SMILES	Calb FLC	ALR inh	CSC inhib	PP5 inh	PP1 inh
COc1ccccc1C(=O)NCCNc1nc2cc(C)cc(C)c2cc1C#N	10	53	13	-3	-7
COc1ccc(C(=O)/C(C#N)=N/Nc2ccc([N+](=O)[O-])cc2)cc1	-8	-8	18	3	8
C#CCNC(=O)C1=C[C@H](c2ccc3c(c2)OCO3)[C@@H](CCCO)[C@H](OCC)O1	15	x	-15	3	-4
COc1ccccc1NC(=O)CSc1nn2c(=O)c(C)nnc2s1	-5	99*	2	-1	-3
Cc1cc2nc(CS)[nH]c2cc1C	14	99*	-18	-3	5
O=C(c1ccc(OCC2CCCO2)cc1)N1CCc2ccccc2C1 (stereo not drawn)	-5	-3	-15	-3	6
COc1ccc(C2N=C(Nc3ccc(C)cc3)Nc3nc(C)cc(=O)n32)cc1 (stereo not drawn)	110*	-2	-3	3	2
COc1ccc(Br)cc1CNC(=O)Cc1cccs1	-4	-4	1	x	x
Oc1ccc(/C(Cc2ccc3ccccc3n2)=N\Nc2ccccc2)c(O)c1	-16	98*	44	0	1
O=C(N/N=C/C1CCCCC1)c1ccccc1-n1cccc1	-1	x	12	0	-1
O=C1C(Nc2ccc(O)cc2)=C/C(=N/S(=O)(=O)c2cccs2)c2ccccc21	28	x	x	x	x
C=C(C)C(=O)NNc1ccccc1	-29	31	-9	0	1
Cc1nc2sc(C(c3ccco3)N3CCN(c4ccc(F)cc4)CC3)c(O)n2n1 (stereo not drawn)	-12	94*	-8	3	-3
CC1CCCN(c2ccc(C(=O)Nc3ccc4c(c3)OCO4)cc2[N+](=O)[O-])C1 (stereo not drawn)	-9	-26	102*	6	4
Cn1c(=O)[nH]c(=O)c2c1nc(Br)n2CCCSc1nc2ccccc2o1	14	98*	x	1	5
O=C(NCCOC(=O)c1ccc(F)cc1)c1ccc(F)cc1	-12	-5	-4	2	-1
CCCCCc1ccc(-c2ccc(/C=C/C(=O)O)cc2)nc1	81*	5	9	2	-1
Nc1cccc(-c2nc3ccc(N)cc3s2)c1	3	99*	8	4	0
O=C(Nc1ccc(Cn2cccn2)cc1)c1ccc(COc2cccc(Br)c2)cc1	0	8	99*	3	6
CCc1c(C)sc(NC(=O)C2CCCO2)c1C#N (stereo not drawn)	14	34	-7	1	0
O=C1/C(=C/c2cccnc2)SC(=S)N1Nc1ccccc1	-2	92*	-4	0	0
COc1cc(OC)c2cc(C(=O)N/N=C/c3ccccc3O)[nH]c2c1	81*	-11	71	2	7
O=C(N/N=C/c1ccccc1O)c1cc[n+]([O-])cc1	-1	7	10	2	0
O=c1oc2ccccc2cc1-c1csc(NN=C2CCCC2)n1	-5	98*	11	1	-3
O=C(Cc1ccc(Br)cc1)N1CCN(c2ccccc2)CC1	5	98*	-8	1	0
COc1cccc(NC(=O)CN(C)C(=O)CSCC(=O)Nc2ccc(C)cc2)c1	x	99*	8	1	9
CCOc1ccc(S(=O)(=O)N2CCN=C2c2ccccc2)cc1	-7	-3	117*	1	-1
CC1(C)OC(=O)C=C[C@]2(C)[C@H]3CC[C@@]4(C)[C@H](C(=O)O)OC(=O)[C@H]5O[C@]54[C@]3(C)C(=O)C[C@@H]12	x	0	-4	-1	-3
CN(C)c1ccc(NS(=O)(=O)c2cccc(Cl)c2)cc1	-14	99*	0	0	-1
CC1(C)CC(=O)/C(=C(\O)CCCN2C(=O)c3ccccc3C2=O)C(=NCC(=O)O)C1	-21	-9	-3	3	-1

Screens (PubChem BioAssay)
